F508del corr: correctors of CFTR F508del function in bronchial epithelial cells. CFBE cells, YFP halide quenching; stimulated with forskolin plus potentiator P3; % fluorescence drop versus neutral controls. activity (quench increase), % at 7.58 µM. actives 0.36% (n = 350,000). AID 720511;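 active means mean added fluorescence quench of at least 8% versus neutral control, with both replicates also reaching 8%; inconclusive means only one of the mean or replicate conditions met; inactive means mean below 8% and not both replicates reaching 8%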;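 further: cells transiently co-express mutant CFTR-F508del with the halide-sensitive YFP; corrector assay measuring rescue of mutant channel to the surface after 24 h compound exposure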
Env fusion inh: blocks HIV Env-driven cell-cell fusion; HeLa-JRFL Env/CEM21 cell fusion, luciferase; inhibition, % at 12.3 µM; actives 1.1% (n = 360,000); AID 651610;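 active means mean replicate inhibition score of at least 50 and every replicate individually at or above 50; inconclusive means only one of the two criteria met; inactive means mean below 50 and not all replicates reaching 50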;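 further: 0% = plate neutral controls and 100% = maraviroc near 300 nM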
EWS-Fli block: blocks EWS/Fli oncoprotein-driven transcription; A673 NR0B1-luciferase reporter, viability-normalised; inhibition, % at 12.6 µM; actives 0.67% (n = 350,000);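 active means mean inhibition of at least 50% after viability correction, with every replicate also passing that limit; inconclusive means mean reaches 50% but only one of two replicates passes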;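 further: firefly luciferase signal divided by Alamar Blue viability fluorescence both relative to DMSO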
PAX8 inh HTS: lowers PAX8-driven luciferase in RMG-I cells | RMG-I TPO-luciferase reporter, SteadyGlo, 24 h | inhibition, % at 12.6 µM | actives 1.2% (n = 360,000) | AID 652154;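 active means mean replicate inhibition at least 60% with every replicate also reaching 60%; inconclusive means only one of the two criteria is met; inactive means mean below 60% and not all replicates reaching 60%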;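 further: luciferase light reporting Pax8 driven TPO promoter activity; plate controls were median of neutral control wells for no effect and mitoxantrone controls for full effect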
GAA850 FXN act: frataxin GAA850 promoter activation. activation, % at 6 µM. actives 0.56% (n = 360,000). AID 540364. HEK293 lucGAA850 FXN promoter luciferase reporter, 24 h; percent of 10 µM SAHA response;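 active means activation above the average of all compounds screened plus 3 SD, cutoff fixed separately per campaign, cut at about 7.5% in these data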;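 further: 0% = DMSO wells and 100% = 10 µM SAHA wells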
Active calls of the source: *; [ ] = another dose, or the depositor's remark. A selection: hits, their analogues and other compounds. The true share with any hit is near 2.5%.

`CCCNC(=O)Nc1ccc2c(c1)C(=O)N(C)C[C@H](OC)[C@H](C)CN(Cc1cncnc1)[C@@H](C)CO2` gave F508del corr 2 and EWS-Fli block -1.
Screening CCOC(=O)c1c(C)[nH]c(C2=NNC(=Nc3ccccc3OC)SC2)c1C returned F508del corr 2, Env fusion inh -118, EWS-Fli block -55, PAX8 inh HTS 74* and GAA850 FXN act -2.
`COC(=O)c1cn(NC(=O)c2cc([N+](=O)[O-])ccc2F)c(=O)c2ccccc12` gave F508del corr 8.7*, Env fusion inh 57*, EWS-Fli block 1, PAX8 inh HTS 42 and GAA850 FXN act -13.
COCC(C)n1c(C)cc(C(=O)COC(=O)c2cnc(Cl)c(Cl)c2)c1C (centres undefined) was read as F508del corr 2, Env fusion inh -10, EWS-Fli block 6, PAX8 inh HTS 2 and GAA850 FXN act 1.
For CO[C@H]1CN(C)C(=O)c2cc(NC(=O)c3ccc(-c4ccccc4)cc3)ccc2OC[C@@H](C)NC[C@@H]1C the results were F508del corr -6, EWS-Fli block 2 and PAX8 inh HTS 112*.
Screening Cc1ccc(S(=O)(=O)Nc2ccc3c(c2)C(=O)N([C@@H](C)CO)C[C@@H](C)[C@H](CN(C)C(=O)Nc2c(C)noc2C)O3)cc1 returned F508del corr -2, Env fusion inh 10[16.7 µM], EWS-Fli block -2 and PAX8 inh HTS -1.
Screening [N-]=[N+]=NCc1ccccc1C[C@]1(C(=O)N2CCCCC2)N=C(c2ccc(OCCCO)cc2)O[C@H]1c1ccccc1 returned F508del corr -10, Env fusion inh 68*[16.7 µM], EWS-Fli block 8 and PAX8 inh HTS 17.
For O/C(=C\c1nc2ccccc2[nH]1)c1cccs1 the results were F508del corr -3, Env fusion inh -35, EWS-Fli block -109, PAX8 inh HTS -146 and GAA850 FXN act 2.
For Cc1cc(Br)cn2c(Cc3cccc(Cl)c3)c(-c3ccco3)nc12 the results were F508del corr -1, Env fusion inh 0, EWS-Fli block 2 and PAX8 inh HTS 7.
`Cc1noc(C)c1COc1ccc(C(=O)N2CCN(S(=O)(=O)c3ccc(Cl)cc3)CC2)cc1` gave F508del corr -1, Env fusion inh -11, EWS-Fli block 12 and GAA850 FXN act -1.
Screening Cc1noc(C)c1S(=O)(=O)Nc1ccc2c(c1)C(=O)N([C@@H](C)CO)C[C@H](C)[C@@H](CN(C)Cc1ccncc1)O2 returned F508del corr -1, Env fusion inh -10[16.7 µM] and EWS-Fli block -15.
Screening CCC(=O)Nc1ccc2c(c1)OC[C@H](C)N(CC1CC1)C[C@H](C)[C@H](OC)CN(C)C2=O returned F508del corr -1, EWS-Fli block -4 and PAX8 inh HTS -8.
`COc1ccc(OCC(=O)Nc2ccccc2-c2ccccc2)cc1` gave Env fusion inh -11, EWS-Fli block 13, PAX8 inh HTS 22 and GAA850 FXN act 1.
For CC1CN(C(=O)c2cc(S(=O)(=O)N3CCCC3)ccc2Cl)CC(C)O1 (centres undefined) the results were F508del corr 0, Env fusion inh 2, EWS-Fli block 4, PAX8 inh HTS 2 and GAA850 FXN act 1.
`CCN(CC)c1ccc(/C=N/NC(=O)c2cnccn2)cc1` gave F508del corr 11*, Env fusion inh inactive, EWS-Fli block -6, PAX8 inh HTS -133 and GAA850 FXN act 1.
For C[C@H]1CCCCO[C@H](CN(C)C(=O)c2ccncc2)[C@@H](C)CN([C@@H](C)CO)C(=O)c2cc(NC(=O)Cc3ccccc3)ccc2O1 the results were F508del corr 2, Env fusion inh -13[16.7 µM], EWS-Fli block -1 and PAX8 inh HTS 5.
CC(C)NC(=O)N(C)C[C@@H]1Oc2cc(C#C[C@@H](C)O)ccc2S(=O)(=O)N([C@H](C)CO)C[C@H]1C was read as F508del corr 0, EWS-Fli block -8 and PAX8 inh HTS -2.
COc1ccc(S(=O)(=O)N(C)C[C@@H]2OCCCC[C@@H](C)Oc3ccc(NC(=O)NC(C)C)cc3C(=O)N([C@H](C)CO)C[C@H]2C)cc1 was read as F508del corr -1, Env fusion inh 25[16.7 µM], EWS-Fli block 1 and PAX8 inh HTS 7.
Screening NC(=O)CSc1nnc(-c2cccc(S(=O)(=O)N3CCCCC3)c2)o1 returned F508del corr 3, Env fusion inh 3, EWS-Fli block 4, PAX8 inh HTS -21 and GAA850 FXN act 2.
Screening Cc1ccccc1OCCc1c(C)[nH]c(=S)[nH]c1=O returned F508del corr 4, Env fusion inh -31, EWS-Fli block 55*, PAX8 inh HTS 39 and GAA850 FXN act 2.
`CCCCCCCNC(=O)C1(CC2CC(c3cccc(Br)c3)=NO2)CCNCC1` (centres undefined) gave F508del corr -1, Env fusion inh 29, EWS-Fli block 41, PAX8 inh HTS 80* and GAA850 FXN act 0.
